Data from PubChem BioAssay (Tox21).
Results filed as inconclusive are left out. A call without a number means that no potency is given here. Values without a mark were called inactive. The source made the active and inactive calls. Calls follow the shape of the dose curve; as a rule, active = well fitted cell-killing curve with a large enough effect in the repeat runs; inconclusive = weak or mixed curves, or effect the other way; inactive = flat fitted curve, though single readings scatter.

Tests used:
[1] = cAMP Responsive Elements (CRE) small molecule antagonists, cell-based qHTS assay: qHTS cell viability counter screen (AID 2060913); also: nearly all actives have a fitted effect of over 40% in size
In short: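 Viability of NKH477-stimulated (0.25 uM final) CRE-bla HEK293T cells is measured by CellTiter-Glo luminescence following 3 hrs compound exposure at 37 C.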

[2] = cAMP Responsive Elements (CRE) small molecule agonists, cell-based qHTS assay: qHTS cell viability counter screen (AID 2060914);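 also: viability read after 3 h of compound exposure; nearly all actives have a fitted effect of over 50% in size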
In short: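 Cells are seeded and incubated 18 h, treated with compounds in DMSO for 3 h, read for the bla reporter, then given CellTiter-Glo; luminescence is measured after 30 min at room temperature.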

Compound | Potency [1] | Potency [2] | viability change, negative = cytotoxic [1] | activity change, negative = cytotoxicity [2]
CC1=CC2C3CC(C=C3C)C2C1 (centres undefined) | inactive | inactive |  | 
CCCCOC(=O)CCCCCCCC(=O)OCCCC | inactive | inactive |  | 
O=C1OC(=O)c2cccc3cccc1c23 | inactive | inactive |  | 
CC(C)NCC(O)COc1cccc2ccccc12 (centres undefined) | inactive | inactive |  | 
CCCC(=O)c1ccccc1 | inactive | inactive |  | 
COC(=O)C1=C(C)NC(C)=C(C(=O)OCC(C)=O)C1c1ccccc1[N+](=O)[O-] (centres undefined) | inactive | inactive |  | 
CCCCC(CC)COC(=O)c1ccccc1 (centres undefined) | inactive | inactive |  | 
CCOC(=O)n1ccn(C)c1=S | inactive | inactive |  | 
CCO[Si](CCC#N)(OCC)OCC | inactive | inactive |  | 
CCCC/C=C/CCCCO | inactive | inactive |  | 
NC(=O)C(=O)N/N=C/c1ccc([N+](=O)[O-])o1 | inactive | inactive |  | 
CCO[Si](CCCCl)(OCC)OCC | inactive | inactive |  | 
CC/C=C\C#N | inactive | inactive |  | 
CCc1ncc(C)[nH]1 | inactive | inactive |  | 
CCCCCCCC/C=C\CCCCCCCC(=O)OCCCC |  |  | -0.67% [at 18.9 µM] | -19.4% [at 18.9 µM]
O=S(=O)(O)SSS(=O)(=O)O | inactive | inactive |  | 
CC1(C)O[C@@H]2C[C@H]3[C@@H]4C[C@H](F)C5=CC(=O)C=C[C@]5(C)[C@H]4[C@@H](O)C[C@]3(C)[C@]2(C(=O)CO)O1 | inactive | inactive |  | 
COC(OC)OC | inactive | inactive |  | 
CCOC(=O)CCC(C)=O | inactive | inactive |  | 

Compound | Potency [1] | Potency [2] | viability change, negative = cytotoxic [1] | activity change, negative = cytotoxicity [2]
O=C1CC2(CCCC2)CC(=O)N1CCNCC1COc2ccccc2O1 (centres undefined) | inactive | inactive |  | 
O=C(O)CNC(=O)c1ccccc1I | inactive | inactive |  | 
C=C[Si](C)(C)O[Si](C)(C)C=C | inactive | inactive |  | 
CN(C)c1cc(NC(=O)CNC(C)(C)C)c(O)c2c1C[C@H]1C[C@H]3[C@H](N(C)C)C(=O)C(C(N)=O)=C(O)[C@@]3(O)C(=O)C1=C2O | inactive | inactive |  | 
CN(C)Cc1cc(C(C)(C)C)c(O)c(C(C)(C)C)c1 | inactive | inactive |  | 
CCCOCCO | inactive | inactive |  | 
OCCCCCCCl | inactive | inactive |  | 
CCCc1ccccc1O | inactive | inactive |  | 
CCCCC(CC)COC(C)=O (centres undefined) | inactive | inactive |  | 
CC(C(=O)O)c1ccc2c(c1)CC(=O)c1ccccc1S2 (centres undefined) | inactive | inactive |  | 
CCCCCCOc1ccc(O)cc1 | inactive | inactive |  | 
CCCCCCCCCCCC(=O)Cl | inactive | inactive |  | 
CC(C)(O)CCCC1=CCC(C=O)CC1 (centres undefined) | inactive | inactive |  | 
COc1ccc(N=[N+]([O-])c2ccc(OC)cc2)cc1 | inactive | inactive |  | 
C/C=C/C(=O)C1=C(C)C=CCC1(C)C | inactive | inactive |  | 
NS(=O)(=O)c1cc(C2(O)NC(=O)c3ccccc32)ccc1Cl (centres undefined) | inactive | inactive |  | 
CCCCCC(CC)OC(=O)CCCOc1ccc(Cl)cc1Cl (centres undefined) | inactive | inactive |  | 
COCCc1ccccn1 | inactive | inactive |  | 
CCCCCCCCCCCCCCCCCC(=O)OCC(O)CO (centres undefined) | inactive | inactive |  | 

Compound | Potency [1] | Potency [2] | viability change, negative = cytotoxic [1] | activity change, negative = cytotoxicity [2]
NS(=O)(=O)c1ccc(N2CCCCS2(=O)=O)cc1 | inactive | inactive |  | 
CC(C)c1cccc(C(C)C)c1 | inactive | inactive |  | 
C[C@@H]1CCN(C(=O)[C@H](CCCN=C(N)N)NS(=O)(=O)c2cccc3c2NC[C@H](C)C3)[C@@H](C(=O)O)C1 | inactive | inactive |  | 
CCCCOc1ccc(CC(=O)NO)cc1 | inactive | inactive |  | 
CN(C)CCC=C1c2ccccc2C=Cc2ccccc21 | inactive | inactive |  | 
C=C(C)C(=O)OCCCCCCCCCCCC | inactive | inactive |  | 
COC(C)CCO (centres undefined) | inactive | inactive |  | 
O=CC(=O)c1ccccc1 | inactive | inactive |  | 
CCCCOCCOCCSC#N | inactive | inactive |  | 
Nc1ccc(S(N)(=O)=O)cc1 | inactive | inactive |  | 
CN1CC(=O)N2[C@H](c3ccc4c(c3)OCO4)c3[nH]c4ccccc4c3C[C@@H]2C1=O | inactive | inactive |  | 
Cc1ccc(-n2[nH]c(C)c(N=Nc3cccc(-c4cccc(C(=O)O)c4)c3O)c2=O)cc1C | inactive | inactive |  | 
NS(=O)(=O)c1cc2c(cc1Cl)NC(CC1CCCC1)NS2(=O)=O (centres undefined) | inactive | inactive |  | 
CC(=O)NC(Cc1ccccc1)C(=O)O (centres undefined) | inactive | inactive |  | 
CC(CCc1ccc(O)cc1)NCCc1ccc(O)c(O)c1 (centres undefined) | inactive | inactive |  | 
Fc1ccccc1-c1ccccc1 | inactive | inactive |  | 
COc1ccc2[nH]cc(CCNC(C)=O)c2c1 | inactive | inactive |  | 
CCOC(=O)CC(=O)c1cc(F)c(Cl)nc1Cl | inactive | inactive |  | 
Nc1ccc2c3c(cccc13)-c1ccccc1-2 | inactive | inactive |  | 
